Results with a measured potency or affinity are listed apart. Records with an inconclusive call do not appear. Calls of active or inactive are those of the source. How the calls were made is not given here.
Biological target: CAAX prenyl protease 1 (Saccharomyces cerevisiae (strain ATCC 204508 / S288c)) (UniProt P47154)
Assay: yeast CAAX protease Ste24 inhibition – biochemical, S. cerevisiae, plate reader, cherry-pick, dose response (AID 488815)
Conditions: series mostly up to 10 µM

Chain of CAAX prenyl protease 1 (Saccharomyces cerevisiae (strain ATCC 204508 / S288c)) (P47154 whole entry, looked up): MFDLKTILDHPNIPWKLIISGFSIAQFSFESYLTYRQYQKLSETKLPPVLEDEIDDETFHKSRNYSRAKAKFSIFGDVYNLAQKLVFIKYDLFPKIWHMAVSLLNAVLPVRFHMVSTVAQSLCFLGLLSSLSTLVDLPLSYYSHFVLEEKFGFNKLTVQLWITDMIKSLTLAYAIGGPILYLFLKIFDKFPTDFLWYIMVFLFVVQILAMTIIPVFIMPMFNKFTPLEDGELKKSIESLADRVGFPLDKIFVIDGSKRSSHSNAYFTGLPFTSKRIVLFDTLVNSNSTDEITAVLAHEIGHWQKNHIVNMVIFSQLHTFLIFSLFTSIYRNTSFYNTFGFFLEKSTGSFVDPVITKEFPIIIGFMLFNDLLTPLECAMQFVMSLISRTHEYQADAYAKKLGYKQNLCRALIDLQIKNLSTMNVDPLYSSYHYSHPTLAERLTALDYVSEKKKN

outcome, inactive:
CC(C)(C)C(=O)C[n+]1ccc(C(N)=O)cc1, CCN1CCN(c2ccc(NC(=O)c3cccc(OCc4ccccc4)c3)cc2)CC1, CC(C)c1c(C(=O)N/N=C/c2cccc3ccccc23)nnn1-c1nonc1N, N#Cc1c(OCC(=O)c2ccccc2)nc2c(c1-c1ccco1)CCc1ccccc1-2, CN(C(=O)COC(=O)c1cn(-c2ccccc2)nc1-c1ccccc1)C1CCS(=O)(=O)C1 (stereo not given), Cc1cc(C)n2nc(CC(=O)NNC(=O)c3ccc(N(C)C)cc3)nc2n1, CC(=O)c1c(C)oc2ccc(NS(=O)(=O)c3ccc(C(=O)O)cc3)cc12, CC(=O)N1c2ccc([N+](=O)[O-])cc2NC(=O)CC1C (stereo not given), CCOc1ccc(N(CC(=O)NC2CC3CCC2C3)S(=O)(=O)c2ccccc2)cc1 (stereo not given), Cc1nc(N2CCOCC2)c2c(C)c(C(=O)Nc3ccc(C(F)(F)F)cc3)sc2n1, COc1ccc(C)cc1NC(=O)CN1C(=O)COc2ccc(S(=O)(=O)N3CCOCC3)cc21, O=C(CCNC(=O)N1CC(=O)Nc2ccccc21)NCCc1cccc(F)c1, CN1C(=O)/C(=C/c2cccc(Cl)c2)Sc2ccc(C(=O)N3CCOCC3)cc21, O=C1C(Cc2c[nH]c3ccccc23)NC(=S)N1Cc1ccccc1 (stereo not given), CCCCOC(=O)Nc1nc(C)c(C(=O)OCC)s1, COCCN1C(=O)/C(=C/c2ccc(Oc3ccc([N+](=O)[O-])cn3)c(OC)c2)SC1=Nc1ccccc1, CCn1c(COc2cccc(C)c2)nnc1SCC(=O)NC1CCCC1, CCC(COC)NC(=O)CCc1nnc(Cc2cccc(C(F)(F)F)c2)o1 (stereo not given), CN(C)CC(C)(C)CNC(=S)NCc1ccc2c(c1)OCO2, O=C(O)CCCC[C@@H]1SC[C@@H]2NC(=O)N[C@@H]21, Nc1nonc1-n1nnc(C(=O)N/N=C/c2ccoc2)c1CSc1ccccc1, COc1ccc(C2CC(c3ccccc3)=NN2C(=O)c2ccc(Cl)c([N+](=O)[O-])c2)cc1 (stereo not given), CC(C)(C)OC(=O)N1CCC(c2cc(=O)n3[nH]cc(C(=O)Nc4ccc(F)c(Cl)c4)c3n2)CC1, CC(C)C(=O)Nc1cccc(NC(=S)NC(=O)C(c2ccccc2)c2ccccc2)c1, O=C(CC1(O)C(=O)N(C/C=C/c2ccccc2)c2ccccc21)c1ccccn1 (stereo not given), COc1cccc(/C=N/NC(=O)c2nnn(-c3nonc3N)c2C(C)C)c1OCc1ccc(F)cc1, CCOC(=O)c1cc(-c2ccccc2)sc1NC(=O)C(C)Sc1nnnn1C (stereo not given), CC1(C)CC2CC(C)(CN2S(=O)(=O)c2ccc(N)cc2)C1 (stereo not given), Cc1ccc(S(=O)(=O)c2cn(C)c3cc(N4CCOCC4)c(F)cc3c2=O)cc1, Cc1cc(C(=O)N[C@H](c2ccccc2)[C@@]2(C)C[C@@H]2[C@@H](C)C(=O)Nc2ccc3ccccc3c2)n(C)n1, CC1CCc2c(sc(NC(=O)COC(=O)c3ccccc3NCc3ccco3)c2C#N)C1 (stereo not given), COc1cccc2sc3ccc(C#CC4(O)CCCCC4)cc3c(=O)c12, CCOC(=O)c1c(NC(=O)c2cccc(N3C(=O)CCC3=O)c2)sc(C)c1C, COC(C[C@@H](O)C[C@H](O)[C@H](C)OCc1ccccc1)OC, CC(C)CNC(=O)COc1cccc(C(=O)NCc2ccccc2)c1, O=C(O)CCc1nc2cc(C(F)(F)F)ccc2n(Cc2ccccc2)c1=O, Cc1ccc(S(=O)(=O)CC(=O)N2CCN(c3ccccc3F)CC2)cc1, O=C(CCNS(=O)(=O)c1ccc2[nH]c(=O)oc2c1)NCc1ccccc1, CC(C)CC(=O)NC(=S)Nc1ccc(S(=O)(=O)Nc2nccs2)cc1, Cc1ccc(NC(=O)CCc2ccc(S(=O)(=O)NC3CCCCC3)cc2)cc1

Source: PubChem BioAssay AID488815 (Broad Institute, 2010)
